From PubChem BioAssay (EPA / NIEHS) come the findings set out here.

Results filed as inconclusive are left out. Activity calls are given as the source filed them. Rule for the calls: active = hit-call score of the fitted dose curve at least 0.9, where 1 is the maximum; inconclusive = response in the unintended direction; inactive = score below 0.9.

This assay is described as follows: Tanguay_ZF_120hpf_SOMI_legacy: (Legacy) Oregon State University Tanguay Lab 120 Hour Post-fertilization zebrafish Assay for Somite Malformation (AID 2283647). The protocol: Tanguay_ZF_120hpf_legacy is a whole embryo, multiplexed endpoint assay using zebrafish larvae exposed for 120 hours post fertilization on a 96-well plate.Tanguay_ZF_120hpf_SOMI_legacy is one of one assay component(s) measured or calculated from the Tanguay_ZF_120hpf_legacy assay. It is designed to make measurements of zebrafish development as detected with brightfield microscopy of developing zebrafish embryos.Data from the assay component Tanguay_ZF_120hpf_SOMI_legacy was analyzed into 1 assay endpoints. This assay endpoint, Tanguay_ZF_120hpf_SOMI_legacy, was analyzed in the positive analysis fitting direction relative to DMSO as the negative control and baseline of activity. Using a type of morphology reporter, gain-of-signal activity can be used to understand changes in developmentals as they relate to the whole embryo. To generalize the intended target to other relatable targets, this assay endpoint is annotated to the zebrafish development intended target family, where the subfamily is somitogenesis.
Zebrafish husbandry: Tropical 5D wild-type adult zebrafish were housed in at an approximate density of 1000 per 100 gallon tank at the Sinnhuber Aquatic Research Laboratory, Oregon State University, Corvallis, OR. Each tank was kept at standard laboratory conditions of 28C on a 14-h light/10-h dark photoperiod in fish water consisting of reverse osmosis water supplemented with a commercially available salt (Instant Ocean). Spawning funnels were placed into the tanks the night prior, and embryos were collected and staged. To increase bioavailability, the chorion was enzymatically removed using pronase (63.6mg/ml, >/= 3.5U/mg, Sigma-Aldrich: P5147) at 4 hours post fertilization (hpf) using a custom automated dechorionator.Chemical exposures: Six hpf dechorionated embryos were placed 1 embryo per well in a 96-well plate prefilled with 90 ul of EM using automated embryo placement systems (AEPS). Ten microliters of each row of dilution plate 2 was added to 2 exposure plates. The final DMSO concentration used was 0.64% (vol/vol). Thirty-two embryos were also exposed to 5uM trimethyltin chloride (positive control). Plates were sealed to prevent evaporation and foil covered to reduce light exposure and kept in a 28C incubator. Embryos were statically exposed until 120 hpf. At 24 hpf, embryos were assessed for photomotor response using a custom photomotor response analysis tool (PRAT) and for developmental toxicity endpoints (MO24: mortality at 24 hpf, DP: developmental progression, SM: spontaneous movement, and NC: notochord distortion). At 120 hpf, locomotor activity was measured using Viewpoint Zebralab and assessed for 18 endpoints. Zebrafish acquisition and analysis program (ZAAP), a custom program designed to inventory, acquire, and manage zebrafish data, was used to collect developmental endpoints as either present or absent (i.e., binary responses were recorded). If mortality occurred for an embryo (at either 24 or 120 hpf), the non-mortality endpoints were not measured.
On to `O=c1ccc(=O)[nH][nH]1`, for which the compound was classed as inactive.

For `S=C1NCCN1`, the result was inactive.

With `CSc1nc(NC(C)C)nc(NC(C)C)n1`, the compound was classed as inactive.

On to `CCCOCC(=Nc1ccc(Cl)cc1C(F)(F)F)n1ccnc1`, for which the compound was called inactive.

As to `CCCSP(=O)(OCC)Oc1ccc(Br)cc1Cl` (stereo not given), the compound was classed as inactive.

With `CNC(=O)ON=C(SC)C(=O)N(C)C`, the compound was classed as inactive.

As for `CNC(=O)Oc1cccc2c1OC(C)(C)O2`, the outcome was inactive.

As for `COP(=O)(OC)C(O)C(Cl)(Cl)Cl` (stereo not given), the result was inactive.

`CCCCOC(=O)c1ccccc1C(=O)O`: the call was inactive.

As to `CCOP(=S)(OCC)OC(Cl)C(Cl)(Cl)Cl` (stereo not given), the result was inactive.

Turning to `Nc1nc(N)nc(NC2CC2)n1`, the compound was classed as inactive.

For `C[N+]1(C)CCCCC1`, the compound was called inactive.

As to `CC1(C(=O)Nc2ccc(O)c(Cl)c2Cl)CCCCC1`, the compound was called inactive.

On to `CCOC(=O)CC(SP(=O)(OC)OC)C(=O)OCC` (stereo not given), for which the compound was classed as inactive.

For the compound `CCCSP(=O)(OCC)SCCC`, the result was inactive.

Consider `CCC(=O)Nc1ccc(Cl)c(Cl)c1`, for which the outcome was inactive.

Regarding `CCc1cccc(C)c1N(C(=O)CCl)C(C)COC` (stereo not given), the outcome was inactive.

In the case of `CC(=NC#N)N(C)Cc1ccc(Cl)nc1`, the compound was called inactive.

`CC(C)N(C(=O)SCC(Cl)=C(Cl)Cl)C(C)C`: the compound was classed as inactive.

As to `COP(=O)(OC)OC(Br)C(Cl)(Cl)Br` (stereo not given), the call was inactive.

As to `C#CC(C)(C)NC(=O)c1cc(Cl)cc(Cl)c1`, the outcome was inactive.

As to `FC(F)C(F)(F)OCC(Cn1cncn1)c1ccc(Cl)cc1Cl` (stereo not given), the AC50 (in general, the midpoint of the concentration-response curve, whichever way the signal moves) was 48.5 µM (active).

As to `COP(=O)(NC(C)=O)SC` (stereo not given), the compound was classed as inactive.

Take `CN(C)C(=O)Nc1cccc(C(F)(F)F)c1`: the call was inactive.

As for `CC(C)=CC1C(C(=O)OCN2C(=O)C3=C(CCCC3)C2=O)C1(C)C` (stereo not given), the compound was called inactive.

For `CCCCSP(=O)(SCCCC)SCCCC`, the result was inactive.

Consider `CCc1cnc(C2=NC(C)(C(C)C)C(=O)N2)c(C(=O)O)c1` (stereo not given), for which the compound was classed as inactive.

With `CCOP(=S)(Oc1cnc(C(C)(C)C)nc1)OC(C)C` (stereo not given), the compound was classed as inactive.

In the case of `CCc1cccc(CC)c1N(COC)C(=O)CCl`, the compound was classed as inactive.

`COc1ccc(C(=CC(=O)N2CCOCC2)c2ccc(Cl)cc2)cc1OC`: the result was inactive.

For `CC(Oc1cccc(Cl)c1)C(=O)O` (stereo not given), the outcome was inactive.

Turning to `CCOP(=S)(OCC)Oc1ccc([N+](=O)[O-])cc1`, the compound was called inactive.

`C#CCC1=C(C)C(OC(=O)C2C(C=C(C)C)C2(C)C)CC1=O` (stereo not given): the result was inactive.

Regarding `CCC(CC)Nc1c([N+](=O)[O-])cc(C)c(C)c1[N+](=O)[O-]`, the compound was called inactive.

Turning to `CCC(=NOC/C=C/Cl)C1=C(O)CC(C2CCOCC2)CC1=O` (stereo not given), the compound was called inactive.

Regarding `CC1=NNC(=O)N(/N=C/c2cccnc2)C1`, the compound was classed as inactive.

With `CCOP(=O)(OCC)Oc1cc(C)nc(C(C)C)n1`, the outcome was inactive.

For `CCOP(=S)(OCC)Oc1ccc2c(C)c(Cl)c(=O)oc2c1`, the outcome was inactive.

As for `Cc1nn(-c2cc(NS(C)(=O)=O)c(Cl)cc2Cl)c(=O)n1C(F)F`, the call was inactive.

Turning to `CSC1=N[C@@](C)(c2ccccc2)C(=O)N1Nc1ccccc1`, the compound was called inactive.
